{"source": "paper PMC7862700", "about": "“An all-to-all approach to the identification of sequence-specific readers for epigenetic DNA modifications on cytosine”", "experiment_in_all_cases": "DAPPL (digital affinity profiling via proximity ligation, sequencing); 10 mM Tris-HCl pH 7.5, 50 mM NaCl, 1 mM DTT, 4% glycerol, room temperature, 30 min; GST-TFs on glutathione beads, 16-mer random dsDNA library, 0.1% formaldehyde crosslink after washing; high values mean tight binding", "key": {"FEV": {"target": "T1, FEV (Homo sapiens, UniProt Q99581 1-238)", "T1 sequence": "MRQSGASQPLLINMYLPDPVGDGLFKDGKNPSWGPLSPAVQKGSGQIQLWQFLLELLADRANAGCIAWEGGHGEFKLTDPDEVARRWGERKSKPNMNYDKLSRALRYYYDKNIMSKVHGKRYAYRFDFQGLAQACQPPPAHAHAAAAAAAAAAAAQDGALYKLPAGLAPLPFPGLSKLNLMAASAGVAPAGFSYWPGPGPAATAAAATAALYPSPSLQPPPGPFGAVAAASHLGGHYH", "settings": "protein: recombinant; tags: N-terminal GST; dsDNA, one strand shown", "procedure,_shortened": "(§1)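 Beads coated with glutathione captured GST-fused human transcription factors that had been expressed in yeast, and the factors were then given DNA barcodes and pooled with a tag-only sample. The pools were incubated with 200 nmole of a random double-stranded 16-mer DNA library in Tris/NaCl/DTT/glycerol buffer for 30 min at room temperature, washed, crosslinked with 0.1% formaldehyde and proximity-ligated with BsaI/T4 ligase at 37 °C for 1 h. PCR amplification and Illumina NextSeq500 sequencing came last. Binding signal is each hexamer's read frequency for a factor divided by its frequency for the tag-only sample.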"}, "ETV5": {"target": "ETV5 (Homo sapiens, UniProt P41161 1-510)", "sequence (P41161 whole entry)": "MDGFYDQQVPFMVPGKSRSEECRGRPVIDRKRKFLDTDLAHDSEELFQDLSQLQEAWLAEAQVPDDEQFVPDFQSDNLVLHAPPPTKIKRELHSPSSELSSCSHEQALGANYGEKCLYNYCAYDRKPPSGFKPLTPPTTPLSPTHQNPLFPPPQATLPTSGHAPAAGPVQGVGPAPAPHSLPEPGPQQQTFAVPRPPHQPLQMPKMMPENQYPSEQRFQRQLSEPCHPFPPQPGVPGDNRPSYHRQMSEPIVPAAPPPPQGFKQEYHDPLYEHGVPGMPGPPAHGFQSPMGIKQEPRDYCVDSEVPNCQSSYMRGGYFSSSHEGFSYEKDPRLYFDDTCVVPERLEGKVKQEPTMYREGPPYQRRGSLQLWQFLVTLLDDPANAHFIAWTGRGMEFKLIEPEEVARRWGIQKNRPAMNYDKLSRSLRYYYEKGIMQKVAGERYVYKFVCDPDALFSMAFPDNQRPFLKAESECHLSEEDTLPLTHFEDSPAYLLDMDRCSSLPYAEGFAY", "settings": "protein: recombinant; tags: N-terminal GST; dsDNA, one strand shown", "procedure,_shortened": "as §1"}, "HSF1": {"target": "HSF1 (Homo sapiens, UniProt Q00613 1-529)", "sequence (Q00613 whole entry)": "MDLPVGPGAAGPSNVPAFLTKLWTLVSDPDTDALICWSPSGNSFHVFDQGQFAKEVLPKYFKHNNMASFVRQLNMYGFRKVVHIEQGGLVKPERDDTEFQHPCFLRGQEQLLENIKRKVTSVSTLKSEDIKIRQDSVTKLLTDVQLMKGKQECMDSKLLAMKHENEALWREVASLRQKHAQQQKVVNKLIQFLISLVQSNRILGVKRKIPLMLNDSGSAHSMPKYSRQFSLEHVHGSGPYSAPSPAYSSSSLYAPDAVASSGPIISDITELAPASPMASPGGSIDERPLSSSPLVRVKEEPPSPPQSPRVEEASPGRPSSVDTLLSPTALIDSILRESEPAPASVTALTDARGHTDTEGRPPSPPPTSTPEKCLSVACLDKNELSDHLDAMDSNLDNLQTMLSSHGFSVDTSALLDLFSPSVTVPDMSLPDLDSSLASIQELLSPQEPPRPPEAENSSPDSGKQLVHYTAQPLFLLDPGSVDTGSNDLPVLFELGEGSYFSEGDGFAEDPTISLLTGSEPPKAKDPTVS", "settings": "protein: recombinant; tags: N-terminal GST; chain copies: 3; dsDNA, one strand shown", "procedure,_shortened": "as §1"}, "SPIC": {"target": "T2, SPIC (Homo sapiens, UniProt Q8N5J4 1-248)", "T2 sequence": "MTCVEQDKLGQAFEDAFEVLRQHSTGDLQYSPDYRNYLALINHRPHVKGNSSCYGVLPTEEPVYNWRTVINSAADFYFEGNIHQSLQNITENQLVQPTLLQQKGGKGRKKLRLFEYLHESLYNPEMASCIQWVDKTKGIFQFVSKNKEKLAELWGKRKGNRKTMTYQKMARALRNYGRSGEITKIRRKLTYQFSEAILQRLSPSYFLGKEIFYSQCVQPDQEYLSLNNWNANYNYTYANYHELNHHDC", "settings": "protein: recombinant; tags: N-terminal GST; dsDNA, one strand shown", "procedure,_shortened": "as §1"}, "ELF4": {"target": "ELF4 (Homo sapiens, UniProt Q99607 1-663)", "sequence (Q99607 whole entry)": "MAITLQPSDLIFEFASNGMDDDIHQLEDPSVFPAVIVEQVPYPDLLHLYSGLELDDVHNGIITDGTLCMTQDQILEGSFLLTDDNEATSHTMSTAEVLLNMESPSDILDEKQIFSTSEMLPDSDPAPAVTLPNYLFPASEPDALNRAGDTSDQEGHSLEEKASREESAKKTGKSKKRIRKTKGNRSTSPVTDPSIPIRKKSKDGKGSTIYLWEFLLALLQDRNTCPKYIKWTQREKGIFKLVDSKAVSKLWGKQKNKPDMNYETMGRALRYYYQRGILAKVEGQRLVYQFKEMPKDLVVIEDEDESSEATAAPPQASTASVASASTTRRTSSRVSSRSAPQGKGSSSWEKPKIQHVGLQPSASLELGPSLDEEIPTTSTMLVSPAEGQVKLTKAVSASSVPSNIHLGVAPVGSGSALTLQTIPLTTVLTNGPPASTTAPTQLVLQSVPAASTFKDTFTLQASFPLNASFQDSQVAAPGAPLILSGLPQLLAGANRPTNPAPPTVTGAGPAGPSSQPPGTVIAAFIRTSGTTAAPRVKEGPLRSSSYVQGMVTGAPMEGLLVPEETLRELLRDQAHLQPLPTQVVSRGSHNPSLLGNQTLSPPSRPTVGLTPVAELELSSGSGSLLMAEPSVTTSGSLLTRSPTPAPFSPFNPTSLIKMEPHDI", "settings": "protein: recombinant; tags: N-terminal GST; dsDNA, one strand shown", "procedure,_shortened": "as §1"}, "ELK4": {"target": "T3, ELK4 (Homo sapiens, UniProt P28324-2 1-405)", "T3 sequence": "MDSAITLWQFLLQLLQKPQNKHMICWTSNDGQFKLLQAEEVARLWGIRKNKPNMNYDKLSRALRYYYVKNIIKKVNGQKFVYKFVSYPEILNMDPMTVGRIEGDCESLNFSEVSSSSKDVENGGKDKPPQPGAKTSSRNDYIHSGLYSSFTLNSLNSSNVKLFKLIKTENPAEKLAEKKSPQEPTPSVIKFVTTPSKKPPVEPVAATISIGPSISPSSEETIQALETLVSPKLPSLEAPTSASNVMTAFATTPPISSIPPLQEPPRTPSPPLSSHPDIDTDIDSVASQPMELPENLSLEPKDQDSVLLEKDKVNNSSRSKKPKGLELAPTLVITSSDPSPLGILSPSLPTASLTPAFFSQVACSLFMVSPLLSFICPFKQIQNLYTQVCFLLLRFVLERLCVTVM", "settings": "protein: recombinant; tags: N-terminal GST; dsDNA, one strand shown", "procedure,_shortened": "as §1"}, "ETV2": {"target": "T4, ETV2 (Homo sapiens, UniProt O00321 1-342)", "T4 sequence": "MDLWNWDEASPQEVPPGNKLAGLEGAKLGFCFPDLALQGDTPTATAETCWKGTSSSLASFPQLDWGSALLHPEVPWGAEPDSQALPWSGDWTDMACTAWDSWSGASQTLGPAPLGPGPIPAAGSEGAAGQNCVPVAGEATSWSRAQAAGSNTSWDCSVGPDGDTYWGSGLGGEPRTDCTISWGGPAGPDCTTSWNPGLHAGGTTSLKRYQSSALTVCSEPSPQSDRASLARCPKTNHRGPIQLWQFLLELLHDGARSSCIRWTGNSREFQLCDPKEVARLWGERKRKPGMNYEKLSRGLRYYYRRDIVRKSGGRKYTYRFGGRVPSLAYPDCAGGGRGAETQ", "settings": "protein: recombinant; tags: N-terminal GST; dsDNA, one strand shown", "procedure,_shortened": "as §1"}, "ELF3": {"target": "T5, ELF3 (Homo sapiens, UniProt P78545 1-371)", "T5 sequence": "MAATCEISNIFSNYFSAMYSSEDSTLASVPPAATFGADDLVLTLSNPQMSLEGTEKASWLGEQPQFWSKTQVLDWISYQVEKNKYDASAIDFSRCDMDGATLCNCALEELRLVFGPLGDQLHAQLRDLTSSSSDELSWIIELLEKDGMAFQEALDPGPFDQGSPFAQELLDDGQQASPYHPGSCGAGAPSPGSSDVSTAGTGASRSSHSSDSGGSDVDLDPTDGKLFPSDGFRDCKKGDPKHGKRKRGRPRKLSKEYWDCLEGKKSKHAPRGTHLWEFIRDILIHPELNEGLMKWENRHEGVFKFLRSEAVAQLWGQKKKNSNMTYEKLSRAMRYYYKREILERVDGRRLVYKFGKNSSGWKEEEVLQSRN", "settings": "protein: recombinant; tags: N-terminal GST; dsDNA, one strand shown", "procedure,_shortened": "as §1"}, "CRX": {"target": "CRX (Homo sapiens, UniProt O43186 1-299)", "sequence (O43186 whole entry)": "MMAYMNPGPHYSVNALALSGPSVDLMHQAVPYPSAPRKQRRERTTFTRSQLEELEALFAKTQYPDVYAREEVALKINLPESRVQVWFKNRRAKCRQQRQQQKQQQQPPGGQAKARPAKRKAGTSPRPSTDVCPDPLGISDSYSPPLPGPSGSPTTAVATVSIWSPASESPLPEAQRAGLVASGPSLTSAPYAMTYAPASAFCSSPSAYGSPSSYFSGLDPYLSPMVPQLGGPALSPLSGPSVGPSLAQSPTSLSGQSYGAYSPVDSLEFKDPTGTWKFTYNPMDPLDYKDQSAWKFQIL", "settings": "protein: recombinant; tags: N-terminal GST; dsDNA, one strand shown", "procedure,_shortened": "as §1"}, "ETV1": {"target": "ETV1 (Homo sapiens, UniProt P50549 1-477)", "sequence (P50549 whole entry)": "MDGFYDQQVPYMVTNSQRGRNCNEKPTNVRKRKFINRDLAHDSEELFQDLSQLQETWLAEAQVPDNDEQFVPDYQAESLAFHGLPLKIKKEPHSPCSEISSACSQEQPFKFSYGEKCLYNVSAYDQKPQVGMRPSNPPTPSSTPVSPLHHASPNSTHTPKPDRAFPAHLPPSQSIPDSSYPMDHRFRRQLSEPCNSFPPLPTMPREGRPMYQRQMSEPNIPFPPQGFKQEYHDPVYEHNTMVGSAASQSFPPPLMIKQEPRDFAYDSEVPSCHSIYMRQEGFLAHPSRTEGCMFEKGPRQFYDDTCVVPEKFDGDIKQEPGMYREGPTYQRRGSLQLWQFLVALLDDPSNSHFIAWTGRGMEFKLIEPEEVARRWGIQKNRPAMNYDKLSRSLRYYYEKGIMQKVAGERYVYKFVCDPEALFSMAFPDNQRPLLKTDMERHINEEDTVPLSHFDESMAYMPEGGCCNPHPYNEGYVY", "settings": "protein: recombinant; tags: N-terminal GST; dsDNA, one strand shown", "procedure,_shortened": "as §1"}}, "data": [{"sequence": "ACTAAC", "values": [{"measurement": "binding signal", "setting": "FEV", "value": "1.25 fold enrichment (6-mer frequency, TF over GST control)"}, {"measurement": "binding signal", "setting": "ETV5", "value": "1.26 fold enrichment (6-mer frequency, TF over GST control)"}, {"measurement": "binding signal", "setting": "HSF1", "value": "1.08 fold enrichment (6-mer frequency, TF over GST control)"}, {"measurement": "binding signal", "setting": "SPIC", "value": "1.27 fold enrichment (6-mer frequency, TF over GST control)"}, {"measurement": "binding signal", "setting": "ELF4", "value": "1.33 fold enrichment (6-mer frequency, TF over GST control)"}, {"measurement": "binding signal", "setting": "ELK4", "value": "1.19 fold enrichment (6-mer frequency, TF over GST control)"}, {"measurement": "binding signal", "setting": "ETV2", "value": "1.19 fold enrichment (6-mer frequency, TF over GST control)"}, {"measurement": "binding signal", "setting": "ELF3", "value": "1.25 fold enrichment (6-mer frequency, TF over GST control)"}, {"measurement": "binding signal", "setting": "CRX", "value": "1.18 fold enrichment (6-mer frequency, TF over GST control)"}, {"measurement": "binding signal", "setting": "ETV1", "value": "1.25 fold enrichment (6-mer frequency, TF over GST control)"}]}]}
